PubChem BioAssay (NCATS)
Results filed as inconclusive are left out. Active and inactive are the calls of the source. Unless noted, calls follow the shape of the dose curve; as a rule, active = well fitted curve in the direction sought with a large enough effect; inconclusive = small, poorly fitted or top-dose-only effect, or another doubt; inactive = no such curve, though single readings can be large; an effect the other way counts as inactive or inconclusive.

How the values were obtained:
[1] = Cell Viability - BJ (AID 421; calls by dose curve;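 also: potency is read from the fitted curve at half-maximal effect; cells exposed to compound for 40 hours at 37 °C before readout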); settings: BJ fibroblast viability, qHTS
In short: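 Cytotoxicity as drop in intracellular ATP (CellTiter-Glo, 20 min RT) after 40 hr compound exposure of BJ fibroblasts at 37 °C. Titrations scaled between DMSO and 100 uM tamoxifen, Hill-fitted for AC50.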

[2] = Cell Viability - Jurkat (AID 426;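 active = dose-dependent loss of cell ATP signal giving a full or clear fitted curve, ranked by lower potency value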; also: potency is read from the fitted curve at half-maximal effect); settings: qHTS
In short: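 Jurkat (Clone E6-1) cells, 5000/well in complete medium, exposed to compounds for 40 hr at 37C; intracellular ATP measured by CellTiter-Glo luminescence after 20 min at room temperature. AC50 from Hill fits.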

[3] = Cell Viability - Hek293 (AID 427;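 active = compounds whose dose-response curve shows a full or clear partial loss of cell viability, called from curve shape rather than a numeric limit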;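 also: potency is read from the fitted curve at half-maximal effect; cells exposed to compound for 40 hours at 37 °C before reading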); settings: qHTS
In short: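 Luminescent ATP content (CellTiter-Glo, 20 min at room temperature) was measured after a 40 hr, 37 °C compound exposure of HEK293 cells. AC50 values came from Hill-equation fits of qHTS concentration-response data normalized to DMSO and 100 uM tamoxifen.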

[4] = Cell Viability - HepG2 (AID 433; calls by dose curve;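 also: potency is read from the fitted curve at half-maximal effect; potency for ATP loss meaning cytotoxicity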); settings: qHTS
In short: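 Cytotoxicity is scored as loss of intracellular ATP in HepG2 cells exposed to compounds for 40 h. Concentration-response curves, normalized to DMSO and 100 uM tamoxifen, give AC50 values.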

[5] = Cell Viability - MRC5 (AID 434; calls by dose curve;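 also: potency is read from the fitted curve at half-maximal effect; potency reflects cytotoxicity seen as loss of intracellular ATP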); settings: MRC5 lung fibroblast viability, qHTS
In short: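 qHTS cytotoxicity in human lung fibroblast MRC5 cells; 40 hr treatment, 37 °C; cellular ATP by luciferase luminescence; DMSO = 0%, 100 uM tamoxifen = 100% inhibition; Hill-fit AC50.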

[6] = Cell Viability - SK-N-SH (AID 435; calls by dose curve;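 also: potency is read from the fitted curve at half-maximal effect; compound exposure lasted 40 h at 37 °C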); settings: SK-N-SH neuroblastoma cell viability qHTS
In short: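 Cells seeded at 1500 per well and incubated 5 hr at 37 °C. Compound added, then 40 hr at 37 °C. CellTiter-Glo added, 20 min at room temperature, luminescence read.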

[7] = Cell Viability - N2a (AID 540); settings: N2a mouse neuroblastoma cell viability; series mostly up to 92.2 µM;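 also: plate controls were DMSO alone for no effect and tamoxifen control for full effect; nearly all actives have a fitted effect of over 45% in size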
In short: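 Mouse neuroblastoma N2a cells, 1500/well, exposed to compounds 40 h at 37 °C in complete medium. Viability measured as cellular ATP by CellTiter-Glo luminescence; AC50 from Hill fits of concentration-response.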

[8] = Cell Viability - NIH 3T3 (AID 541); settings: NIH 3T3 cell viability, qHTS; series mostly up to 92.2 µM;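 also: plate controls were DMSO alone for no effect and tamoxifen positive control for full effect; nearly all actives have a fitted effect of over 25% in size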
In short: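 Mouse NIH 3T3 fibroblasts, 1000 cells/well, rested 5 hr at 37 °C, then exposed to compound for 40 hr at 37 °C in complete medium. Viability read as intracellular ATP by CellTiter-Glo luminescence; AC50 from Hill-equation fits of concentration-response data.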

[9] = Cell Viability - HUV-EC-C (AID 542); settings: HUV-EC-C endothelial cell viability, qHTS; series mostly up to 92.2 µM; also: % is scaled to controls: 0 for no effect and ±100 for the full control effect; nearly all actives have a fitted effect of over 35% in size
In short: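 HUV-EC-C human vascular endothelial cells, 1000/well, exposed to compound for 40 hr at 37 °C in complete medium. Intracellular ATP was read by CellTiter-Glo luminescence. AC50 came from Hill-equation fits of concentration-response data.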

[10] = Cell Viability - H-4-II-E (AID 543); settings: H-4-II-E rat hepatoma viability; series mostly up to 92.2 µM; also: % is scaled to controls: 0 for no effect and ±100 for the full control effect; nearly all actives have a fitted effect of over 35% in size
In short: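 Rat hepatoma H-4-II-E cells, 1500 per well, treated 40 h at 37 °C in complete medium. Cellular ATP read by CellTiter-Glo luminescence; AC50 from Hill fits of concentration-response.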

[11] = Cell Viability - SH-SY5Y (AID 544); settings: SH-SY5Y neuroblastoma cell viability; series mostly up to 92.2 µM;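 also: 0% = DMSO alone and -100% = 100 µM tamoxifen; nearly all actives have a fitted effect of over 55% in size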
In short: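 SH-SY5Y human neuroblastoma cells (1500/well) incubated 5 h, then compound-treated 40 h at 37 °C in complete medium. Viability read as intracellular ATP by CellTiter-Glo luminescence after 20 min; AC50 from Hill-equation fits of qHTS concentration-response.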

[12] = Cell Viability - Renal Proximal Tubule (AID 545); settings: renal proximal tubule cells viability, primary cells of rat origin; series mostly up to 91.7 µM;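 also: 0% = DMSO only and -100% = 100 µM tamoxifen; nearly all actives have a fitted effect of over 40% in size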
In short: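 Cytotoxicity is scored as a concentration-dependent drop in cellular ATP in primary rat renal proximal tubule cells exposed for 40 hr. AC50 derives from Hill modelling.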

[13] = Cell Viability - Mesenchymal (AID 546); settings: mesenchymal cells viability, qHTS; series mostly up to 91.7 µM;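 also: cells exposed to compound for 40 hours before reading; 0% = DMSO only and -100% = 100 µM tamoxifen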
In short: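 AC50 values reflect the drop in intracellular ATP in a human kidney mesenchymal line derived from normal glomeruli. Treatment lasts 40 hr at 37 °C in complete medium, and the signal comes from CellTiter-Glo luminescence.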

[14] = NFAT Signaling Pathway (AID 444; active = well fitted curve in either direction with a large enough effect, not every such curve was filed as active;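 also: carbachol stimulus at about its EC50 of 1 µM final; % is scaled to controls: 0 for no effect and ±100 for the full control effect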); settings: Jurkat NFAT-bla M1, carbachol, beta-lactamase ratio, 5 h; at 38 µM (top of the series)
In short: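 Read-out: CCF4 FRET ratio (460 nm/530 nm) after 1 h RT dye loading, used for %activity and AC50 from titration series. Cells: Jurkat NFAT-β-lactamase/M1 line, treated with compound plus 1 uM carbachol for 5 h, 37 °C.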

Cc1cc(O)c2c(c1)C(=O)c1cccc(O)c1C2=O
inactive: Potency [1] > 92 µM | Potency [2] > 92 µM | Potency [3] > 92 µM | Potency [4] > 92 µM | Potency [5] > 92 µM | Potency [6] > 92 µM | outcome [7] | outcome [8] | outcome [9] | outcome [10] | outcome [11] | outcome [12] | outcome [13]

COc1ccc([C@@H]2CNC(=O)C2)cc1OC1CCCC1
inactive: activity change, negative = inhibition [14] 11.5%

COc1ccc2c(c1OC)C(=O)OC2[C@H]1c2c(cc3c(c2OC)OCO3)CCN1C (stereo not given in full)
inactive: activity change, negative = inhibition [14] -9.62%
